# Bioassay records (PubChem BioAssay)
# Most compounds without a hit are left out; they make up all but 7.9% or so of the library.
# HCMV antiviral: human cytomegalovirus inhibition; AID 1259415; 410,000 compounds, 4.5% hits; HFF cells, HCMV-luciferase reporter, 72 h; stronger effect = lower value; activity change, negative = inhibition, % at 57.5 µM; in the data active means activity change below about -60%; inconclusive means no clear call, values can overlap the other calls; inactive means above about -39%
#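 Luciferase read-out from HCMV-luciferase-infected HFFs (MOI 1 PFU/cell) 72 h post infection at 37C; compounds added after 16 h cell attachment; activity normalized between buffer-only basal and Salinomycin (10uM) inhibitor controls.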
# HCV inh: HCV inhibition. Potency, µM (highest dose often 41.8 µM), for inactives: top-dose activity change, negative = inhibition, usual class: inhibitors. Huh7.5.1 HCVcc-Cre infection, luciferase reporter, 44 h. 340,000 compounds, 3.4% hits. AID 651820; active means well fitted inhibition curve with a large enough effect; inconclusive means small, poorly fitted or top-dose-only effect, or another doubt; inactive means no such curve, though single readings can be large or run the other way; further: potency means the concentration at half of the fitted maximal effect
#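 Antiviral activity was scored by luciferase reporter output from cells infected with HCVcc-Cre (~0.5 moi) in presence of compound, 44 h infection period, cells seeded 1,000/well 4 h prior.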
# FMDV inh: blocks foot and mouth disease virus. FMDV antiviral cell-based qHTS. Potency, µM (series often up to 57.9 µM), for inactives: top-dose activity change, negative = inhibition, usual class: inhibitors. 410,000 compounds, 1.2% hits. AID 1159524; calls by dose curve; tested in HEK293T cells; further: read-out not given here; potency means the concentration at half of the fitted maximal effect; nearly all actives have a fitted effect of over 45% in size
# LASV entry inh: Lassa virus entry inhibition; Lassa virus pseudotype entry inhibition, cell reporter; Potency, µM (highest dose often 37.9 µM), for the others: at the highest dose activity change, negative = inhibition, actives largely listed as inhibitors; 300,000 compounds, 1.2% hits; calls by dose curve; tested in HEK293 cells; further: potency means the concentration at half of the fitted maximal effect; nearly all actives have a fitted effect of over 50% in size
# Marburg entry inh: blocks Marburg virus binding to or entry into cells; Marburg virus pseudotyped entry inhibition, cell reporter; Potency, µM (series often up to 37.8 µM), inactives show at the top dose activity change, negative = inhibition, most hits filed as inhibitors; 300,000 compounds, 1.8% hits; calls by dose curve; tested in HEK293 cells; further: potency means the concentration at half of the fitted maximal effect
# * hit, by the source's call; u = inconclusive; x = no result given; ! = not active in a repeat; [ ] = dose if it differs, or a comment. On the % scale 0 is the no-effect control and ±100 the full control effect.
SMILES,HCMV antiviral,HCV inh,FMDV inh,LASV entry inh,Marburg entry inh
CCOc1ccc(N(C(=O)c2snc(C(N)=O)c2N)C(C(=O)NC2CCCC2)c2ccncc2)cc1 (centres undefined),u,u,-7%,0%[46.1 µM],0%[46.1 µM]
Cc1ccccc1-n1nc(C)c2cc(C(=O)N3CCOCC3)sc21,17,6%,18%,-4%,2%
Cc1ccc2c(C)nc(Nc3nc(CSc4nnnn4-c4ccccc4)cc(=O)[nH]3)nc2c1,-101*,11µM*,11%,u,-2%
CSc1cccc(NC(=S)N(CCCN2CCCC2)Cc2cccn2Cc2ccc(Cl)cc2)c1,u,u,40µM*,2.8µM*,6.3µM*
CC(C)c1ccc(CNCc2ccccc2)cc1,u,-10%,x,13%,18µM*
O=C(COC(=O)C1CCC(=O)N1)Nc1cccc([N+](=O)[O-])c1 (centres undefined),-20,7%,-4%,x,x
COc1cc(C(C)=O)ccc1COc1ccc(C(=O)OCC(=O)NC(C)(C)C)cc1OC,-36,2%,20µM*,u,u
COc1cccc(-c2ccnc3c(-c4ccc(F)cc4)c(C)nn23)c1,-14,x,-4%,18%[46.1 µM],u
O=C(NC1CCN(Cc2ccccc2)CC1)c1cccc(NS(=O)(=O)c2ccc(Br)cc2)c1,u,11µM*,u,x,x
Cc1ccc(-c2c(CN3CCN(c4cc(Cl)ccc4C)CC3)csc2C)cc1,-9,x,-16%,-2%[46.1 µM],x
O=C(Nc1ccccc1)C1CC(=O)N(C2CCCCC2)C1 (centres undefined),17,2%,-17%,-5%,14%
O=C(CN1C(=O)c2ccccc2S1(=O)=O)c1ccc(F)c(F)c1,u,11%,u,u,10µM*
COc1cc(OC)cc(-c2nc3nc(C)c(CCC(=O)Nc4ccc(C)c(C)c4)c(C)n3n2)c1,2,x,-17%,-1%[46.1 µM],22%[46.1 µM]
COCCOC(=O)C1=C(C)NC(C)=C(C(=O)OC/C=C/c2ccccc2)C1c1cccc([N+](=O)[O-])c1 (centres undefined),x,x,u,8.2µM*,u
O=C(Nc1cc2c3c(c1)C1CCCC1CN3CC1CCCC21)c1ccccc1 (centres undefined),-69*,16µM*,-28%,-26%,-16%
Nc1c(N(Cc2ccccc2)C(=O)COc2ccc(F)cc2)c(=O)[nH]c(=O)n1Cc1ccccc1,5,x,-4%,-2%,-17%
COc1ccccc1NC(=O)CSc1nnc(NC(=O)Nc2ccc(C)cc2)s1,-86*,x,-8%,u,x
CCc1ccc(NC(=O)CSc2nc3c(sc4ccccc43)c(=O)n2CCN(CC)CC)cc1,-60*,x,-30%,28%[46.1 µM],x
OC(CC#CCN1CCCCC1)(c1ccccc1)c1ccccc1,-8,-27%,-19%,u,u
NC(=S)Nc1nc2ccccc2s1,-108*,14%,43%,23%,u
CCn1c(SCc2ccccc2)nnc1-c1nonc1NC(C)=O,-5,x,u,-4%[46.1 µM],-6%[46.1 µM]
COc1ccc(C(=O)C2CCCN(Cc3cnc(N4CCOCC4)s3)C2)cc1F (centres undefined),5,u,u,-26%,u
CC(=O)C1=C(C)N(Cc2ccccc2)C(=O)NC1CCc1ccccc1 (centres undefined),x,x,x,17%[14.3 µM],u
CCOc1ccc(C2c3c(-c4cc(C)ccc4O)n[nH]c3C(=O)N2Cc2cccnc2)cc1OCC (centres undefined),-10,x,-18%,u,u
COc1ccc(C(=O)CSc2nnc(CNc3nc(-c4ccccc4)cs3)n2C)cc1,-10,-13%,40µM*,-29%,u
SMILES,HCMV antiviral,HCV inh,FMDV inh,LASV entry inh,Marburg entry inh
CCN1C(=O)N(CC)C(O)(c2ccccc2)C1(O)c1ccccc1 (centres undefined),-62*,1%,-17%,8%,26%
CCOC(=O)c1cc2c(C)n(-c3ccc(C)cc3)c(C)c2ccc1=O,-96*,11µM*,-37%,u,26µM*
O=C(NCc1cc(F)cc(F)c1)[C@H]1[C@H](CO)[C@H]2Cn3c(cccc3=O)[C@@H]1N2C(=O)c1ccccn1,-10,x,x,x,x
COCc1nnc(NC(=O)c2ccc(S(=O)(=O)N3CCCc4ccccc43)cc2)o1,-78*,13µM*,-24%,u,u
COc1ccc(CN(C(=O)Cc2c[nH]c3ccccc23)C(C(=O)NC2CCCCC2)c2ccc(C)o2)cc1 (centres undefined),u,u,38%,7.3µM*,7.3µM*
O=C(NC[C@@H]1CC[C@@H](Cc2ccc(-c3ccccc3)cc2)O1)Nc1ccc(Br)cc1,-26,5µM*,-13%,x,x
Cc1nc2c(=O)n(C)c(=O)nc-2n(C)n1,-103*,0.56µM*,2.8µM*,0.56µM*,0.89µM*
COc1ccc2oc(=O)c(C(=O)N3CCN(c4cc(Cl)ccc4Cl)CC3)cc2c1,-8,x,-11%,-1%[46.1 µM],-2%[46.1 µM]
COc1ccc(-c2nnc(NC(=O)c3ccc(S(=O)(=O)N4CCCc5ccccc54)cc3)o2)cc1,x,10µM*,-17%,u,u
COc1ccccc1Oc1cc(C#N)c(C#N)cc1-n1nnc2ccccc21,-92*,u,u,u,u
COc1ccccc1N1CCN(Cc2ccco2)CC1,69,9%,13%,14%,u
C=CCn1c2ccccc2c(=O)c2cc(C#Cc3ccccn3)ccc21,u,13µM*,32%,x,x
CCCCCc1c(-c2ccccc2)ncn1CCc1ccccc1OC,u,x,-7%,x,x
CCOc1ccc(C(=O)Nc2ccc3nc(N(CC)CC)cc(C)c3c2)cc1,-86*,x,32µM*,10%[46.1 µM],29%[46.1 µM]
Cc1sc2nc(SCc3ccc(C(=O)O)cc3)n(Cc3ccco3)c(=O)c2c1C,0,13%,-4%,-25%,u
O=C(CN1C(=O)c2ccccc2S1(=O)=O)c1ccc(O)c(O)c1,-15,20%,23%,u,u
Cc1ccc(NC(=O)Cn2c(=O)n(CCC(=O)NCc3ccccc3Cl)c(=O)c3ccccc32)cc1,-86*,x,-13%,4%[46.1 µM],-21%[46.1 µM]
COc1cc([N+](=O)[O-])cc(/C=N/NC(=O)c2ccc(NC(=O)c3ccc(C)cc3)cc2)c1O,-102*,2.5µM*,u,u,1.1µM*
CC(C)=CCc1c([C@@H]2CCc3ccc(O)cc3O2)cc2c(c1O)OC(C)(C)C=C2,x,14µM*,-5%,x,x
CCN(CC)C(=O)C1CCN(S(=O)(=O)c2ccc3oc4ccccc4c3c2)CC1,-70*,u,x,-27%,u
CCN(CC)S(=O)(=O)c1ccc(Cl)c(NC(=O)COC(=O)c2ccc(O)cc2)c1,3,u,u,-21%,-19%[46.1 µM]
Cc1cccc(C(=O)Nc2cc3nn(-c4ccc(C(C)C)cc4)nc3cc2C)c1,17,x,4%,19%[46.1 µM],3%[46.1 µM]
CC(C)(C)NC(=O)C(c1ccncc1)N(C(=O)Cn1nnc(-c2ccc(F)cc2)n1)c1cccc(F)c1 (centres undefined),17,-1%,-26%,18%,u
Cc1ccc(C(=O)NCC(=O)Nc2ccncc2)cc1,-4,3%,-29%,x,x
